In general, inhibition refers to the change of the read-out against control, counted positive when it falls. What is called viability is a read-out of living cells in per cent, often relative to untreated cells. What is called remaining activity is the signal under treatment as a percentage of the control signal.

Where “and” joins values, the source holds several entries; their conditions need not be identical. Equal values may be shown once. Inconclusive results are not listed. Calls of active or inactive are those of the source.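 How the source made its calls, unless noted: active means at least 20% inhibition of 6-phosphogluconate dehydrogenase activity; inactive means the rest.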

Assay [1] deals with 6-phosphogluconate dehydrogenase, decarboxylating (Homo sapiens) (UniProt P52209). In words: inhibition of human phosphogluconate dehydrogenase – biochemical, recombinant enzyme, NADPH absorbance, primary screen (AID 1159550). Conditions: recombinant 6PGD, NADPH absorbance 341 nm; at 10 µM; stronger effect = higher value.
Assay [2] in a line: viability loss in pontine glioma line – cell-based, SU-DIPG-XVII, MIPE5.0, CellTiter-Glo, qHTS, dose response (AID 1347060; cut-off not given, nearly all actives have AC50 up to about 26 µM). To be noted: CellTiter-Glo ATP luminescence.
Assay [3] in a line: viability loss in pontine glioma line – cell-based, SU-DIPG-XIII, MIPE4.0, CellTiter-Glo, qHTS, dose response (AID 1347061; cut-off not given, nearly all actives have AC50 up to about 37 µM;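 further: cells exposed to compound for 48 hours before readout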). Conditions: CellTiter-Glo ATP luminescence. (In general: ATP-based viability assays read luminescence as a measure of living cells.)
The nature of assay [4]: viability loss in pontine glioma line – cell-based, JHH-DIPG-1, MIPE4.0, CellTiter-Glo, qHTS, dose response (AID 1347062; cut-off not given, nearly all actives have AC50 up to about 27 µM). To be noted: JHH-DIPG-1 viability, CellTiter-Glo ATP luminescence.
Assay [5] in a line: viability loss in pontine glioma line – cell-based, SU-DIPG-IV, MIPE4.0, CellTiter-Glo, qHTS, dose response (AID 1347063; cut-off not given, nearly all actives have AC50 up to about 30 µM;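 further: compound exposure lasted 48 hours before the viability readout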). To be noted: CellTiter-Glo ATP luminescence.
Assay [6] in a line: viability loss in pontine glioma line – cell-based, SU-DIPG-XIII, MIPE5.0, CellTiter-Glo, qHTS, dose response (AID 1347064; cut-off not given, nearly all actives have AC50 up to about 23 µM). Conditions: CellTiter-Glo ATP luminescence.
Assay [7] in a line: viability loss in pontine glioma line – cell-based, SU-DIPG-XXV, MIPE5.0, CellTiter-Glo, qHTS, dose response (AID 1347065; cut-off not given, nearly all actives have AC50 up to about 26 µM;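 further: cells exposed to compound for 48 hours before ATP readout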). Conditions: CellTiter-Glo ATP luminescence.
Assay [8] can be described thus: growth inhibition of DIPG cells – cell-based, MIPE4.0 library, CellTiter-Glo luminescence, qHTS (AID 1347066; cut-off not given, nearly all actives have AC50 up to about 30 µM;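 further: cells exposed to compound for 48 hours before readout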). Conditions: SU-DIPG-VI viability, CellTiter-Glo ATP luminescence.
The nature of assay [9]: JHH-DIPG-1 glioma cell viability, MIPE5.0 library, CellTiter-Glo luminescence, qHTS (AID 1347067; cut-off not given, nearly all actives have AC50 up to about 26 µM;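 further: cells exposed to compound for 48 hours before readout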). To be noted: JHH-DIPG-1 glioma viability, CellTiter-Glo ATP luminescence.
Assay [10] can be described thus: growth inhibition of DIPG cells – cell-based, MIPE5.0 library, qHTS (AID 1347068; cut-off not given, nearly all actives have IC50 up to about 30 µM). To be noted: SU-DIPG-XXV viability. In general terms: Quantitative high-throughput screening tests each substance at several concentrations.
Assay [11] can be described thus: MELAS cybrid and Rieske KO viability enhancers – cell-based, MELAS cybrids, Rieske KO mouse fibroblasts, CellTiter-Glo, primary screen (AID 1508586;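 active means mean z-score across replicates of 1.96 or higher in either the MELAS or the Rieske mutant cell line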;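 further: z relative to plate mean and SD of compound and empty wells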). Conditions: low glucose.
The target in assay [12] is NAD(+) hydrolase SARM1 (Homo sapiens) (UniProt Q6SZW1). In words: blocking NAD cleavage by SARM1 SAM-TIR – cell lysate, NAD-Glo luminescence (AID 1508614;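 active means compound whose remaining NAD level is above about 45 nM, limit read from the data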). Conditions: SAM-TIR HEK293T lysate NADase, at 1 µM, stronger effect = higher value.
Assay [13] has as its system Aerobactin synthetase IucA (Klebsiella pneumoniae hvKP1). In words: IucA enzyme inhibition, primary screen, biochemical, Spectrum library (AID 1346200; call rule not given here;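 further: 100% = wells without compound and 0% = wells lacking enzyme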). Conditions: malachite green pyrophosphate, A620, at 8 µM, stronger effect = lower value.
Assay [14] addresses Mitogen-activated protein kinase 7 (Homo sapiens) (UniProt Q13164). In words: Gal4-ERK5 driven luciferase induction – cell-based, HTS, primary screen (AID 1508626;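 active means luciferase signal above three times the same-plate solvent-only control wells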;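 further: luciferase driven by Gal4-ERK5 fusion binding five Gal4 sites before minimal TATA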). To be noted: HeLa Gal4-ERK5 transactivation, 18 h, at 5 µM, stronger effect = higher value.
Assay [15] concerns the target ATP-dependent translocase ABCB1 (Homo sapiens) (UniProt P08183). In words: P-glycoprotein substrate transport blockade – cell-based (AID 377; in the data active means fluorescence slope change above about 50%). To be noted: MDR1-expressing cells, fluorescent substrate accumulation slope; stronger effect = higher value; concentration not given here.
Assay [16] in a line: compounds altering viability of human ES cells (AID 493140; call rule not given here;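 further: cells exposed to compounds for four days before counting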). Conditions: human embryonic stem cell survival screen; stronger effect = higher value.
A short description of assay [17]: P. berghei load reduction in hepatocytes – cell-based, HepG2, luciferase luminescence, HepG2 viability, primary screen (AID 624349; in the data active means parasite load remaining mostly below about 12%, no sharp cut-off; inactive means mostly above about 10%;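 further: 100% = mean of DMSO negative control wells on the same plate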). To be noted: P. berghei liver stage in HepG2, luciferase luminescence, concentration not given here; parasite load remaining: stronger effect = lower value; viability: measured here: HepG2 viability without parasites.
Assay [18] is described as follows: viability loss with induced miR-34 in A549 – imaging, A549 dox-inducible miR-34, nuclei and caspase counts, primary screen (AID 1347080;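 active means compounds whose cell count with miR-34 switched on is under 0.7 times the count with it off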). To be noted: A549 miR-34 inducible, Hoechst nuclei count, 48 h.
Assay [19] in a line: galactose survival enhancers in mitochondrial complex I cybrids – cell-based, galactose medium, ATP luminescence, primary screen (AID 1645843;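 active means z-score of at least 1.8 in each of two replicates, scored against plate mean and spread of sample wells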;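 further: positive z means more ATP and so rescue of galactose-driven cybrid death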). To be noted: complex I mutant cybrid cells, 72 h, stronger effect = higher value.
Assay [20] has as its system Aerobactin synthetase IucA (Klebsiella pneumoniae, hypervirulent). In words: biochemical IucA inhibition screen of LOPAC library by absorbance (AID 1346212; call rule not given here;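 further: 100% = no compound wells and 0% = no enzyme wells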). Conditions: IucA enzyme assay, absorbance (OD) readout; stronger effect = lower value;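 tested at 8 µM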.
Where [21] appears, read: MELAS cybrid survival, CellTiter-Glo 48 h, stronger effect = higher value.
[22] abbreviates: Rieske KO mouse fibroblast survival, CellTiter-Glo 72 h.
[23] abbreviates: measured here: relative caspase fold change +Dox/-Dox.
Setting [24] is: measured here: total cells with miR-34 induction, stronger effect = lower value.
Setting [25] is: measured here: total cells without miR-34 induction.

Chain of NAD(+) hydrolase SARM1 (Homo sapiens) (Q6SZW1 whole entry, looked up): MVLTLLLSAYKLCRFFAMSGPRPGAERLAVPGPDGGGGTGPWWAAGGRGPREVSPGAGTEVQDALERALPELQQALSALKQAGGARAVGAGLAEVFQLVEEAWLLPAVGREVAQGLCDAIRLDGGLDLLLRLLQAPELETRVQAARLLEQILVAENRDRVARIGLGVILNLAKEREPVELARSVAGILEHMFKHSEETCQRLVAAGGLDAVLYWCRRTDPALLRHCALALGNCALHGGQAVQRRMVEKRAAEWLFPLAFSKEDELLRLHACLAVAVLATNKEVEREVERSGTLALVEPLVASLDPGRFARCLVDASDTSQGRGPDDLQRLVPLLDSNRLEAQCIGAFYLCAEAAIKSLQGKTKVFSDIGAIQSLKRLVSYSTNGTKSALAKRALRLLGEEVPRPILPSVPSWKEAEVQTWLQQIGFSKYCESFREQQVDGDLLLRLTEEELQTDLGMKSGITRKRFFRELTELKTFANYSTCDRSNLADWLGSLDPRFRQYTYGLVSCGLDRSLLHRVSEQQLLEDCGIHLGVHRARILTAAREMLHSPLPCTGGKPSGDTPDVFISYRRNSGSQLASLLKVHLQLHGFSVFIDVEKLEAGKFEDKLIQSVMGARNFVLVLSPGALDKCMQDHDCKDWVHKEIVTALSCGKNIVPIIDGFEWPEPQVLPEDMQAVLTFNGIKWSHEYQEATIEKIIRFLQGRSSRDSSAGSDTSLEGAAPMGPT
Chain of Mitogen-activated protein kinase 7 (Homo sapiens) (Q13164 whole entry, looked up, the tested form may be a part): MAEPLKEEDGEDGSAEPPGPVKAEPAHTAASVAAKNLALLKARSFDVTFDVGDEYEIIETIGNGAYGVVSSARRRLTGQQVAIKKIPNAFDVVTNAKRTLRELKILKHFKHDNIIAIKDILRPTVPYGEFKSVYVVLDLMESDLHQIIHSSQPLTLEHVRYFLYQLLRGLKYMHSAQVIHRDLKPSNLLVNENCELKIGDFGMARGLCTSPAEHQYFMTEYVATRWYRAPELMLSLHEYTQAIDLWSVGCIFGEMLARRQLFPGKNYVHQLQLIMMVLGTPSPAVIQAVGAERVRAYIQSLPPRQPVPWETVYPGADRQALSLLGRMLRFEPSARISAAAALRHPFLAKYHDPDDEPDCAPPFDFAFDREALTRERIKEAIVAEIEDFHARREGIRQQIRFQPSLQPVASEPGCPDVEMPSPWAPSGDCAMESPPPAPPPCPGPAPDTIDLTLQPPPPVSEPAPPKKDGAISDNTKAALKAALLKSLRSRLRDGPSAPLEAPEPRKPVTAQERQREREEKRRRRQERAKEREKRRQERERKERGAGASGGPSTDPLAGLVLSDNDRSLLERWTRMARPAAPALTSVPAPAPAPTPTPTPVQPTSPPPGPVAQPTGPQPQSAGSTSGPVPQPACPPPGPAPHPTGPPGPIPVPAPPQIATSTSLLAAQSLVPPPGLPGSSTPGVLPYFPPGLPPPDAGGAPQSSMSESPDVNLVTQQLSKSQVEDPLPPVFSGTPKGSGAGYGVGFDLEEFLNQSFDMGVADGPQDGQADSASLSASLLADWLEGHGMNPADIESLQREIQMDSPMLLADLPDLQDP
Chain of 6-phosphogluconate dehydrogenase, decarboxylating (Homo sapiens) (P52209 whole entry, looked up): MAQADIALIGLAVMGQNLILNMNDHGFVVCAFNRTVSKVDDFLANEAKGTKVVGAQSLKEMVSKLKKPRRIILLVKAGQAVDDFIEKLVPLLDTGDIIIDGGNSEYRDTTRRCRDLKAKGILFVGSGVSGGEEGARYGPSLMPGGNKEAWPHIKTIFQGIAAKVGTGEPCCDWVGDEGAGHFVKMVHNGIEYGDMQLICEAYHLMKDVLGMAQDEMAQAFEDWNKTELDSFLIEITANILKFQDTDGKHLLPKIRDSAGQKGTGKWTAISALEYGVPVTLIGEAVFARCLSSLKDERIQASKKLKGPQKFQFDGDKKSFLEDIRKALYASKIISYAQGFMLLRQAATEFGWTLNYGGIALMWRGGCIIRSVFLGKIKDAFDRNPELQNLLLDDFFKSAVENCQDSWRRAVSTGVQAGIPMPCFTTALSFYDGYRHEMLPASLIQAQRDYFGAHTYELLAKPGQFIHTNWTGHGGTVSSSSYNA
Chain of ATP-dependent translocase ABCB1 (Homo sapiens) (P08183 whole entry, looked up): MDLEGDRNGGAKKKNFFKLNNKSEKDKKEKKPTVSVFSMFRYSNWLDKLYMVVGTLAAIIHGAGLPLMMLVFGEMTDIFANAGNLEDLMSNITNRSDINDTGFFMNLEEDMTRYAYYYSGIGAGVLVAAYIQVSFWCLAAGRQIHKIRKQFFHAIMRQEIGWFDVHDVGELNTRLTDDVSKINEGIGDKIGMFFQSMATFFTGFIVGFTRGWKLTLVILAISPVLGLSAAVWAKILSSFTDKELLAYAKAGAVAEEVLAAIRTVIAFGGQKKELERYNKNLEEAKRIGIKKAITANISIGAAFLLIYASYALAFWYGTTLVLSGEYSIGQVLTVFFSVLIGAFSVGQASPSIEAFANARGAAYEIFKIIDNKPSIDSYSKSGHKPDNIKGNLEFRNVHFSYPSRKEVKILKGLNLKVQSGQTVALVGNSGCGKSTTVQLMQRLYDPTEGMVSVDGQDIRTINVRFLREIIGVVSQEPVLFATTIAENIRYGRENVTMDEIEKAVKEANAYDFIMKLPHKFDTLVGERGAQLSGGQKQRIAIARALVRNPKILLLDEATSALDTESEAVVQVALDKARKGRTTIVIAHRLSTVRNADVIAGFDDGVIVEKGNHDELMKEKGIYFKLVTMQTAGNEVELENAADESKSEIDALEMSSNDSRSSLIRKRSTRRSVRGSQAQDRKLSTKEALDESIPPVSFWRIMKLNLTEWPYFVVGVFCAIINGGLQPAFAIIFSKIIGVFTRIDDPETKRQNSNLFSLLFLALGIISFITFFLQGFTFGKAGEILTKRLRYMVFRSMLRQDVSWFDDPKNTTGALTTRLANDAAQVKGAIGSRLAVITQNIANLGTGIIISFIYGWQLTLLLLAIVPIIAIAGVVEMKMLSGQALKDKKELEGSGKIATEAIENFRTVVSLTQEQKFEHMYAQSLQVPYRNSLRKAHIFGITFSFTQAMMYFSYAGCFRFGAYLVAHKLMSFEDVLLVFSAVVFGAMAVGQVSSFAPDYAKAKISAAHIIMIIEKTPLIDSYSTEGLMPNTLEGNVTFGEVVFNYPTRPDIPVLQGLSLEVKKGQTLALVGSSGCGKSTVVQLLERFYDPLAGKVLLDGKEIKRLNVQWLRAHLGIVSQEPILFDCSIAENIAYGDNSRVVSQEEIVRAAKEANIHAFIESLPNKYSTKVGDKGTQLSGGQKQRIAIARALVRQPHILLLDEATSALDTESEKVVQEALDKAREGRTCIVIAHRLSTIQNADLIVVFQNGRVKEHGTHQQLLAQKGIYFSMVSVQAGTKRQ

In the case of `CC(C)C[C@H](CN)CC(=O)O`, the inhibition in assay [1] is 9.49% (inactive). Moreover, the result in assay [2], in assay [3], in [4], in [5], in [6] and in assay [7] was inactive. Further, the result in assay [8], in assay [9] and in assay [10] was inactive. In addition, the z-score was -0.0671 (inactive) in [11] (setting [21]) and 0.159 in [11] (setting [22]). Also, in assay [12], the remaining NAD was 10 nM (inactive).

As to `CCCN(CCC)c1c([N+](=O)[O-])cc(C(F)(F)F)cc1[N+](=O)[O-]`, the inhibition in assay [1] is -18.5% (inactive). Besides, in assay [13], the activity remaining is 95.7% (inactive). Besides, in [14], the luciferase signal is 72 AU (inactive).

For `CC(C)N1C(=O)c2ccccc2NS1(=O)=O`, the inhibition in [1] was -1.1% (inactive). Moreover, the activity remaining in [13] was 106% (inactive). In assay [14], the luciferase signal is 92 AU (inactive).

On to `COc1cc([C@@H]2c3cc4c(cc3[C@H](OC(C)=O)[C@H]3COC(=O)[C@@H]23)OCO4)cc(OC)c1OC`, for which the inhibition in assay [1] was -3.31% (inactive). Also, the activity remaining in assay [13] was 96.2% (inactive). Moreover, the luciferase signal in assay [14] was 64 AU (inactive).

Regarding `C[C@]12CCC(=O)C=C1C=C[C@@H]1[C@@H]2CC[C@@]2(C)[C@H]1CC[C@@]2(O)CCC(=O)O`, the fluorescence slope change in assay [15] was 75% (active). In addition, the survival in assay [16] was 19.2 (inactive). Also, in [17], the parasite load remaining is 48.7% (inactive) and 84.2% (inactive). The viability in assay [17] was 45.8% and 86.3%. Further, in assay [1], the inhibition is -4.06% (inactive). For the same compound, the fold change in [18] (stronger effect = lower value) is 0.935 (inactive); in assay [18] (setting [23]), 1.18. Besides, the cell count worked out at 8420 in [18] (setting [24]) and 9010 in [18] (setting [25]). Further, the z-score in [11] (setting [21]) is 0.754 (inactive); in assay [11] (setting [22]), 0.299.

Regarding `COc1cc([C@@H]2c3cc4c(cc3[C@H](OC(C)=O)[C@H]3COC(=O)[C@H]23)OCO4)cc(OC)c1OC`, the inhibition in assay [1] was -6.91% (inactive). For the same compound, the activity remaining in assay [13] is 112% (inactive). The luciferase signal in assay [14] is 244 AU (active).

For the compound `CNNC`, the inhibition in assay [1] is -3.38% (inactive). In addition, in [13], the activity remaining is 86.5% (inactive). In [14], the luciferase signal was 32 AU (inactive).

With `N#Cc1c(Cl)cccc1Cl`, the inhibition in assay [1] was -5.35% (inactive). For the same compound, in assay [13], the activity remaining is 93.8% (inactive). For the same compound, the luciferase signal in [14] was 52 AU (inactive).

As to `COc1c2c(c(CC=C(C)C)c3oc(=O)c(-c4ccc(O)cc4)c(O)c13)OC(C)(C)C=C2`, in [1], the inhibition is -5.17% (inactive). Also, the activity remaining in [13] was 104% (inactive). Besides, the luciferase signal in [14] is 60 AU (inactive).

As for `COc1ccc2c(c1)[C@]13CCCC[C@@H]1[C@H](C2)N(C)CC3`, the inhibition in assay [1] is 2.05% (inactive). Moreover, the fold change is 0.873 (inactive) and 0.843 (inactive) and 0.893 (inactive) in assay [18] (stronger effect = lower value); 2.02 and 0.727 and 1.27 in assay [18] (setting [23]). Also, the cell count was 9020 and 10500 and 9760 in assay [18] (setting [24]); 10300 and 12400 and 10900 in [18] (setting [25]). In addition, the z-score in assay [11] (setting [21]) was 0.326 (inactive) and 0.234 (inactive); in [11] (setting [22]), 0.302 and -0.256; in assay [19], -0.13 (inactive). For the same compound, in assay [12], the remaining NAD was 10 nM (inactive). Also, in [14], the luciferase signal is 28 AU (inactive).

With `CCNc1nc(Cl)nc(NC(C)C)n1`, in [1], the inhibition is 7.64% (inactive). The activity remaining in assay [13] was 97.8% (inactive). The fold change in assay [18] (stronger effect = lower value) was 0.888 (inactive); in assay [18] (setting [23]), 0.465. Also, the values for the cell count in assay [18] (setting [24]) and in assay [18] (setting [25]) were 8110 and 9140, respectively. Also, the figures for the z-score in assay [11] (setting [21]), in assay [11] (setting [22]) and in [19] were 3.44 (active), -0.553 and 0.59 (inactive), respectively. The luciferase signal in assay [14] is 36 AU (inactive).

Consider `Oc1ccc2c3c1O[C@H]1[C@@H](O)CC[C@@]4(O)[C@@H](C2)N(CC2CCC2)CC[C@]314`, for which the fluorescence slope change in assay [15] is 211% (active). For the same compound, the survival in assay [16] is 24.5 (inactive). Also, in assay [17], the parasite load remaining is 32.6% (inactive) and 106% (inactive) and 79.1% (inactive). For the same compound, the viability in [17] was 52.8% and 85.6% and 172%. The inhibition in assay [1] is -20.2% (inactive). Also, in [20], the remaining activity was 118% (inactive). In addition, the fold change in [18] (stronger effect = lower value) is 0.924 (inactive) and 0.934 (inactive); in assay [18] (setting [23]), 1.19 and 1.05. The cell count in assay [18] (setting [24]) is 9080 and 10200; in assay [18] (setting [25]), 9820 and 11000. For the same compound, the z-score in assay [11] (setting [21]) is 0.883 (inactive) and 0.331 (inactive); in [11] (setting [22]) it was 0.202 and -0.251; in assay [19], 0.78 (inactive). Besides, the remaining NAD in assay [12] was 10 nM (inactive). The luciferase signal in assay [14] was 52 AU (inactive).

The values are drawn from PubChem BioAssay.
